# Test results from the supplement of paper PMC10811239.
# What was measured:
# Assay in all cases: bioluminescence (viable cell) signal fold change after vs before treatment, normalised to DMSO (ratio); higher = more tumour cell growth / less inhibition
# Conditions in all cases: 10 µM; treatment time 6 days
# [1] = system: LEGO organoid PT (PTEN-/-; TP53-/-)
# Experimental: (§1)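 Luc2-labelled iPSC-derived glioblastoma-like organoids (LEGOs, genotypes PT = PTEN-/-;TP53-/-, PTCC = plus CDKN2A/B-/-, PTN = plus NF1-/-) were treated with 10 uM drug for 6 days (applied every other day) at 37 C. Bioluminescence imaging was done before treatment and 2 days after the last dose. BLI signals were normalised to the DMSO control on the same day and then to the pre-treatment signal (N=3).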
# [2] = system: LEGO organoid PTCC (PTEN-/-; TP53-/-; CDKN2A-/-; CDKN2B-/-)
# Experimental: as §1
# [3] = system: LEGO organoid PTN (PTEN-/-; TP53-/-; NF1-/-)
# Experimental: as §1
Structure (SMILES),bioluminescence [1],bioluminescence [2],bioluminescence [3]
C[C@@H]1O[C@]2(CS1)CN1CCC2CC1.C[C@@H]1O[C@]2(CS1)CN1CCC2CC1.Cl.Cl.O [Cevimeline hydrochloride hemihydrate],0.884,1.04,0.522
Cl.OC(CCN1CCCCC1)(c1ccccc1)C1CCCCC1 (racemic) [DL-trihexyphenidyl hydrochloride],1.67,0.966,0.496
NNC(=O)c1ccncc1 [Isoniazid],0.807,0.847,1.06
C=C/C=C/C[C@@H](C)[C@@H](O)[C@H]1C(=O)N[C@@H](CC)C(=O)N(C)CC(=O)N(C)[C@@H](CC(C)C)C(=O)N[C@@H](C(C)C)C(=O)N(C)[C@@H](CC(C)C)C(=O)N[C@@H](C)C(=O)N[C@H](C)C(=O)N(C)[C@@H](CC(C)C)C(=O)N(C)[C@@H](CC(C)C)C(=O)N(C)[C@@H](C(C)C)C(=O)N1C [Voclosporin],0.414,0.723,0.446
O=C([O-])Cc1ccccc1Nc1c(Cl)cccc1Cl.[Na+] [Diclofenac sodium],0.777,1.05,1.75
CCOc1nc2cccc(C(=O)OC(C)OC(=O)OC3CCCCC3)c2n1Cc1ccc(-c2ccccc2-c2nn[nH]n2)cc1 (centres undefined) [Candesartan Cilexetil],1.14,1.17,1.04
CN1CCN(C2=Nc3cc(Cl)ccc3Nc3ccccc32)CC1 [Clozapine],1.13,0.388,0.617
Cc1nc(Nc2ncc(C(=O)Nc3c(C)cccc3Cl)s2)cc(N2CCN(CCO)CC2)n1 [Dasatinib],0.748,0.977,2
